The target in test [1] is Guanine nucleotide-binding protein G(i) subunit alpha-1 (Homo sapiens) (UniProt P63096). Description: qHTS Assay for Inhibitors of RGS12 GoLoco Motif Activity (Green Fluorophore) (AID 879).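 Also: negative values mean loss of peptide binding seen as reduced polarization.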 An outline of the steps:
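Fluorescence polarization assay: 50 nM Gαi1 with 10 nM FITC-labeled RGS12 GoLoco peptide in 10 mM Tris pH 7.5, 150 mM NaCl, 0.1 mM GDP, 0.05% NP40, 10 min at room temperature with compound.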
Background: qHTS replaces the single test concentration by a dilution series.

The target of test [2] is Cytochrome P450 3A4 (Homo sapiens) (UniProt P08684). Description: qHTS Assay for Activators of Cytochrome P450 3A4 (AID 885). Also: nearly all actives have a fitted effect of over 65% in size. An outline of the steps: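 Quantitative HTS format: compounds preincubated with 20nM human CYP3A4 and Luciferin-PPXE substrate at KM, reaction started by NADPH regeneration, stopped after 60 min, luciferase luminescence read 20 min later.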
Test [3] has as its target Cytochrome P450 2D6 (Homo sapiens) (UniProt P10635). Description: qHTS Assay for Inhibitors and Substrates of Cytochrome P450 2D6 (AID 891). Also: nearly all actives have a fitted effect of over 60% in size. Also: potency is read from the fitted curve at half-maximal effect. An outline of the steps:
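Human CYP2D6 (5 nM) with 30 uM Luciferin-ME EGE (at Km) in 100 mM KPO4, compound preincubated 10 min, then NADPH regeneration system for 60 min at room temperature. Luciferin read by luminescence; normalized to 1.43 uM quinidine.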

The nature of test [4]: Confirmation and Secondary Assay for Modulators of Hemoglobin Beta Chain Splicing at IVS2 654 locus (AID 910).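 Also: HeLa cells stably carrying EGFP split by mutant beta-globin IVS2-654 intron.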 An outline of the steps: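 HeLa cells stably expressing EGFP interrupted by β-globin IVS2-654 intron, seeded overnight in Opti-MEM/2% FCS, then treated 2 days at 37 °C. Restored splicing read as total peak GFP intensity per well by laser scanning cytometry (488 nm excitation, 500–520 nm emission); 500 nM antisense PNA as control.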

The nature of test [5]: Confirmation and Secondary Assay for Modulators of Hemoglobin Beta Chain Splicing at IVS2 705 locus (AID 930).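 Also: HeLa cells stably expressing the EGFP-705 splicing reporter; GFP fluorescence per well restored by corrected splicing of the IVS2-705 intron in EGFP; series mostly up to about 46 µM.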 In outline: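 Stable HeLa line with EGFP disrupted by mutant beta-globin intron 2 (705). Overnight attachment, then 2 days of compound at 37C, 5% CO2. Signal: peak GFP intensity summed over objects 5-250 µm.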
For test [6], the target named is Pyruvate kinase (Leishmania mexicana) (UniProt Q27686). Description: qHTS Validation Assay for Inhibitors of Leishmania Mexicana Pyruvate Kinase (AID 945). An outline of the steps: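 Mutant LmPYK (E451W), 0.2 nM, plus 0.5 mM PEP and 0.1 mM ADP in 50 mM imidazole pH 7.2 containing 0.01% Tween 20 and 0.05% BSA. Incubated 1 h at room temperature; luminescence via PKLight, normalized to DMSO.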

The nature of test [7]: qHTS Assay for Identification of Small Molecule Antagonists for NFkB Signaling Pathway (AID 895; active = well fitted inhibition curve with a large enough effect in the signal ratio, with a control signal flat, not every such curve was filed as active; the % refers to the signal ratio; also: potency is read from the fitted curve at half-maximal effect). An outline of the steps:
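ME-180 NFkB-bla cells (beta-lactamase under NFkB response element), plated overnight, treated with compound then 10 pM TNF alpha (about EC50) for 5 hrs at 37 C. LiveBLAzer FRET read at 460/530 nm emission, 405 nm excitation.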

The nature of test [8]: qHTS Assay for Identification of Small Molecule Agonists for Thrombopoietin (TPO) Signaling Pathway (AID 917). In outline:
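Reporter: GpIIb promoter–luciferase in murine Ba/F3 expressing human TPO receptor. Pre-starved of IL-3 overnight; compounds with 26 pM TPO, 24 hrs, 37 C/5% CO2; luminescence read.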

Test [9] concerns the target Muscarinic acetylcholine receptor M1 (Rattus norvegicus) (UniProt P08482). Description: qHTS Assay for Antagonists of Acetylcholine Muscarinic M1 Receptor: Kinetic Measurement of Intracellular Calcium Response (AID 943).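 Also: Fluo-4 calcium signal as peak divided by basal fluorescence over 4 min; series mostly up to about 35 µM; nearly all actives have a fitted effect of over 75% in size.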 In outline: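 Intracellular calcium flux, recorded with Fluo-4 in a kinetic plate reader, served as signal; the response to carbachol at EC80 (100 nM final) was taken as maximal over minimal fluorescence after a 10 min compound pre-incubation in rat M1-CHO cells.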

Test [10] shares this target. Nature of the test: qHTS Assay for Antagonists of Acetylcholine Muscarinic M1 Receptor: Measurement of IP-One Response (AID 944). Also: nearly all actives have a fitted effect of over 75% in size. An outline of the steps: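 Steps: plate transfected CHO-M1 cells overnight; add test compound, 10 min; add carbachol (200 nM, EC80) in stimulation buffer with LiCl; incubate 30 min; add labelled IP1 tracer and anti-IP1 antibody in lysis buffer; read HTRF after 10 min.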

The nature of test [11]: qHTS Assay for Identification of Small Molecule Agonists for Hypoxia Response Element Signaling Pathway (AID 914; active = well fitted activation curve with a large enough effect in the signal ratio, with a control signal flat, not every such curve was filed as active; the % refers to the signal ratio; also: potency is read from the fitted curve at half-maximal effect). The conditions noted are these: ME-180 (cervical carcinoma) HRE-bla reporter, beta-lactamase ratio, CoCl2, 17 h; activation: hits give high values. An outline of the steps: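 Reporter activity (beta-lactamase, CCF4 460nm/530nm ratio) in HRE-bla ME-180 cells is recorded after 17 h compound exposure with EC50 CoCl2 at 37 degrees Celsius. AC50 values come from titration data.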

For test [12], the target named is Cytochrome P450 2C9 (Homo sapiens) (UniProt P11712). Description: qHTS Assay for Inhibitors and Substrates of Cytochrome P450 2C9 (AID 883). Also: nearly all actives have a fitted effect of over 60% in size. Also: potency is read from the fitted curve at half-maximal effect. In outline: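 10nM CYP2C9 + 100uM Luciferin-H (=KM), 25mM KPO4; cpd 10 min 37C; NADPH regen, 60 min 37C; stop/detect with P450 Glo-Buffer 20 min; luminescence. Norm. to 57uM sulphaphenazole as full inhibition.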
A short description of test [13]: Cellular Toxicity (caspase-3) H-4-II-E (AID 663).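 Also: cells exposed to compound for 16 hr before readout.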 An outline of the steps:
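Rat hepatoma H-4-II-E cells (1500/well) plated 5 hr, then exposed to compound titrations for 16 hr at 37 °C. Caspase-Glo 3/7 luminescence read after 20 min at RT; data normalized to DMSO and 100 uM tamoxifen, AC50 from Hill fits.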

Test [14] can be described thus: Cellular Toxicity (caspase-3) Hek293 (AID 664).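 Also: cells exposed to compound for 16 h at 37 °C before readout.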 In outline:
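Activation of caspase-3/7 is measured as increased luminescence from cleaved peptide-aminoluciferin substrate in HEK293 cells treated 16 hours at 37 °C. AC50 values come from Hill-equation fits of concentration-response data.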

Test [15] can be described thus: Cellular Toxicity (caspase-3) N2a (AID 665).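 Also: compound exposure lasted 16 h at 37 °C before readout.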 In outline: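 Plated mouse neuroblastoma N2a cells received titrated compounds for 16 h in complete medium. Caspase activity was then detected with a peptide-aminoluciferin luminescent reagent.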
A short description of test [16]: Cellular Toxicity (caspase-3) NIH 3T3 (AID 666).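 Also: caspase signal read after 16 h compound exposure.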 In outline:
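Concentration-response qHTS in NIH 3T3 mouse fibroblasts scores caspase-3/7 activation as rising luminescence after 16 hr compound exposure. Signals are scaled between DMSO-only and 100 uM tamoxifen.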

A short description of test [17]: Cellular Toxicity (caspase-3) Renal Proximal Tubule (AID 667).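 Also: cells exposed to compound for 16 hours at 37 °C before detection.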 An outline of the steps:
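Caspase 3/7 activation measured by luminescent aminoluciferin release in primary rat proximal tubule cells after 16 hr compound exposure at 37 °C. AC50 from Hill-fitted concentration-response, scaled between DMSO and 10 uM staurosporine.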

In test [18] the target is Cytochrome P450 3A4 (Homo sapiens) (UniProt P08684). Nature of the test: qHTS Assay for Inhibitors and Substrates of Cytochrome P450 3A4 (AID 884). Also: nearly all actives have a fitted effect of over 50% in size. Also: potency is read from the fitted curve at half-maximal effect. In outline:
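20 nM human CYP3A4 with 25 uM Luciferin-PPXE (at KM) in 200 mM KPO4, preincubated 10 min with compound; NADPH regeneration started a 60 min RT reaction. Luciferin detected by luminescence, normalized to 57 uM ketoconazole as full inhibition.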

A short description of test [19]: Cell Viability - LYMP2-001 (AID 921). Also: series mostly up to about 92 µM; nearly all actives have a fitted effect of over 70% in size. In outline: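 Cellular ATP loss read by luciferase luminescence after 24 h compound exposure at 37 C in complete medium. LYMP2-001 lymphoblastoid cells, 2500/well; qHTS concentration-response data fitted with Hill equation for AC50.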

Several values for one entry are separate records, joined by “and”; a condition that tells them apart may be missing. Equal values may be shown once. Inconclusive results are not listed. Activity calls are given as the source filed them. Unless noted, calls follow the shape of the dose curve; as a rule, active = well fitted curve in the direction sought with a large enough effect; inconclusive = small, poorly fitted or top-dose-only effect, or another doubt; inactive = no such curve, though single readings can be large; an effect the other way counts as inactive or inconclusive.

Chain of Muscarinic acetylcholine receptor M1 (Rattus norvegicus) (P08482 whole entry, looked up): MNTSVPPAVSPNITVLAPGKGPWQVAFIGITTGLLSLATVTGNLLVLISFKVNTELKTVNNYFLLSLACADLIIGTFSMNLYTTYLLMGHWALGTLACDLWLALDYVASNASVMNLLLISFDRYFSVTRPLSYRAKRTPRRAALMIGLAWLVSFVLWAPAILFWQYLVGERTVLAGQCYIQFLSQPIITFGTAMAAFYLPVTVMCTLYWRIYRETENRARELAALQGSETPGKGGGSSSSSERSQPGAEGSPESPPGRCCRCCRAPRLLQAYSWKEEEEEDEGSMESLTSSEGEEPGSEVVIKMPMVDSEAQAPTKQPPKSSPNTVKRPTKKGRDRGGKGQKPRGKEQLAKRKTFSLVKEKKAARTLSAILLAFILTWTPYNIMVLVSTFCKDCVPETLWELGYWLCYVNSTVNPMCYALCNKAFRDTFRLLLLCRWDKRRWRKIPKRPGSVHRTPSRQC
Chain of Cytochrome P450 2C9 (Homo sapiens) (P11712 whole entry, looked up): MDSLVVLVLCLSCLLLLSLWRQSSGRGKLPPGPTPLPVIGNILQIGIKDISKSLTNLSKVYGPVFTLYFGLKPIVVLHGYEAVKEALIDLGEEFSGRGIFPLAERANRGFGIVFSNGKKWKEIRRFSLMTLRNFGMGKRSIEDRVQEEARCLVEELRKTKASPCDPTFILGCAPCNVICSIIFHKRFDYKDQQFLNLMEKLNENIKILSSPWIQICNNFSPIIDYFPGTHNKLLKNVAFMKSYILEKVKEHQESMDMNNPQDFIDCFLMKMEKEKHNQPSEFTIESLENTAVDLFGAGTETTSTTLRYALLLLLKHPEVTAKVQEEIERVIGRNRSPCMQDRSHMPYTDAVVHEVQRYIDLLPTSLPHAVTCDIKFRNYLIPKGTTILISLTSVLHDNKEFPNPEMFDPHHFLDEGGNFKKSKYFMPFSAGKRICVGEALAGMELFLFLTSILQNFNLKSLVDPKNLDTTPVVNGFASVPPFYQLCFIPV
Chain of Guanine nucleotide-binding protein G(i) subunit alpha-1 (Homo sapiens) (P63096 whole entry, looked up): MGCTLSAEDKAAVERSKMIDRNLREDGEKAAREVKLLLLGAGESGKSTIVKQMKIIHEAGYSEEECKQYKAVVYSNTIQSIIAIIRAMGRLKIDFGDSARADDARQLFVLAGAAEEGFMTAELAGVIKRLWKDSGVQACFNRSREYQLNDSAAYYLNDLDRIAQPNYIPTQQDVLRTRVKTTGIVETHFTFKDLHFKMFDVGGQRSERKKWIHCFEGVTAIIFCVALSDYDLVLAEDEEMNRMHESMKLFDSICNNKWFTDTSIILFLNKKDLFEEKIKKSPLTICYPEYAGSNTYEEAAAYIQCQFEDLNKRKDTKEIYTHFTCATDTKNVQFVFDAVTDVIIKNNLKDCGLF
Chain of Cytochrome P450 3A4 (Homo sapiens) (P08684 whole entry, looked up): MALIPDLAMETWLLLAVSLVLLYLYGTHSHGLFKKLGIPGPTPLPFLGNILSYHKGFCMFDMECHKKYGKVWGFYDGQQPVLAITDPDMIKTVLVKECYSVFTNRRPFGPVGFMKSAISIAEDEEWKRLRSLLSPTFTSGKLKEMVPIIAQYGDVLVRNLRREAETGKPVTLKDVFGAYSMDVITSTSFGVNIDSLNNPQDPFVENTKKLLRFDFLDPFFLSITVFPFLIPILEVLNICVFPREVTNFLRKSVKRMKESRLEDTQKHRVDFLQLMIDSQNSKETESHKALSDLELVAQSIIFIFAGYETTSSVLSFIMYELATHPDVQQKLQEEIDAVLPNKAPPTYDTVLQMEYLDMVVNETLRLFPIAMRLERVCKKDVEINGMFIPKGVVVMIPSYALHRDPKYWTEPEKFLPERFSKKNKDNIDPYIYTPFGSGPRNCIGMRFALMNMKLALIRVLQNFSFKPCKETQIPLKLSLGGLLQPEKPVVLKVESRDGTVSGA
Chain of Pyruvate kinase (Leishmania mexicana) (Q27686 2-499 E452W): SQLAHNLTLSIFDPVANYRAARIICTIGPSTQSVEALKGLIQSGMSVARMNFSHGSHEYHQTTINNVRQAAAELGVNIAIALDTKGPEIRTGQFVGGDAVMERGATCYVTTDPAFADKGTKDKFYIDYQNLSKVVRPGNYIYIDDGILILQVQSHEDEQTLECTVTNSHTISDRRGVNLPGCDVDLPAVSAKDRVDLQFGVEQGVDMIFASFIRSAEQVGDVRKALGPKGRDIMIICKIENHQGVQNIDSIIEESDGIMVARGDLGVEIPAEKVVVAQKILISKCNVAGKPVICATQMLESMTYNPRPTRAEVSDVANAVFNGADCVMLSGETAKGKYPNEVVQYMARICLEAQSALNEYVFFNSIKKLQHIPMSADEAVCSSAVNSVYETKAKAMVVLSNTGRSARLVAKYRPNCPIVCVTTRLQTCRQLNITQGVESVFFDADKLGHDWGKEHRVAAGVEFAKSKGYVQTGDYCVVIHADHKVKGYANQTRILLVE
Chain of Cytochrome P450 2D6 (Homo sapiens) (P10635 whole entry, looked up): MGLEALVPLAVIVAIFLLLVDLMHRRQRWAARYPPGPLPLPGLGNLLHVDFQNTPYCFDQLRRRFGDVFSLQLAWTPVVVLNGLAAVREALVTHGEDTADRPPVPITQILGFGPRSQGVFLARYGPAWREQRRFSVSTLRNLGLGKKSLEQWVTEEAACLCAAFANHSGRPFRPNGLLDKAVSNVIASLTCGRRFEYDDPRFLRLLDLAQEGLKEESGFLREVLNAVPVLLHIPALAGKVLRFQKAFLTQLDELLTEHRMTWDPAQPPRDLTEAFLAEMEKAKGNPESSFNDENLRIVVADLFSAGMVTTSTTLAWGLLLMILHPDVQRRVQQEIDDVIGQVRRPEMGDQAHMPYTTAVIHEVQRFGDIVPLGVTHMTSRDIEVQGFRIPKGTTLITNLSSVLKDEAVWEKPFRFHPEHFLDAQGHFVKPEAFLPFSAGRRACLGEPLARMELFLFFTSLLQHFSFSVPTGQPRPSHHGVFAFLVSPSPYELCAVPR

For `O=C1CCc2cc(OCCCCc3nnnn3C3CCCCC3)ccc2N1`, the outcome in test [1], in [2] and in [6] was inactive. For the same compound, the Potency result in test [3], in test [4] and in test [5] was “inactive” each time.
For `CCCCNc1cc(C(=O)O)cc(S(N)(=O)=O)c1Oc1ccccc1`, the compound was classed as inactive in test [1], in test [8] and in test [6]. For the same compound, the Potency result in test [7], in test [4], in test [5], in [9] and in [10] was “inactive” each time.
Regarding `CCOC(=O)N1CCC(=C2c3ccc(Cl)cc3CCc3cccnc32)CC1`, the call in [1] and in [6] was inactive. In addition, the Potency entry in test [7], in test [4] and in [5] was “inactive” each time. Besides, the Potency in test [11] is 15.8 µM (active).
`CCOC(=O)C1=C[C@@]2(CC)CCCN3CCc4c(n1c1ccccc41)[C@H]32`: the outcome in test [1], in [2], in test [8] and in test [6] was inactive. For the same compound, the Potency result in test [12] and in test [10] was “inactive” throughout. Also, the Potency in [3] is 39.8 µM (active) and 6.31 µM (active).
`Cc1ccc(N(CC2=NCCN2)c2cccc(O)c2)cc1`: the compound was called inactive in test [1], in test [8] and in test [6]. Further, in test [3], the Potency was 3.16 µM (active) and 794 nM (active). Besides, the Potency result in test [4], in [5] and in test [10] was “inactive” in each case.
On to `O=c1[nH]cnc2[nH]ncc12`, for which the outcome in [13], in [14], in [15], in test [16], in [17] and in test [1] was inactive. Besides, the result in test [8] and in test [6] was inactive. The Potency result in test [12], in test [18], in [3], in test [4], in [19] and in test [5] was “inactive” in each case.
For the compound `Cc1oncc1C(=O)Nc1ccc(C(F)(F)F)cc1`, the compound was classed as inactive in [1], in test [2] and in [6]. Also, the Potency result in test [3], in test [7], in test [4] and in test [5] was “inactive” in each case.
Regarding `Nc1nc2c(ncn2COCCO)c(=O)[nH]1`, the outcome in test [1], in [8] and in test [6] was inactive. Also, the Potency result in test [18] and in [5] was “inactive” each time.
Take `CC(C)(Sc1ccc(CCN(CCCCC2CCCCC2)C(=O)NC2CCCCC2)cc1)C(=O)O`: the result in test [1], in test [2], in test [8] and in test [6] was inactive. For the same compound, the Potency was 31.6 µM (active) in test [12], 3.98 µM (active) in test [18] and 14.1 µM (active) in test [7]. In addition, the Potency entry in [3], in test [9] and in [10] was “inactive” each time.

(Values after PubChem BioAssay (NCATS).)
